According to PubChem BioAssay (Tox21):
Active and inactive are the calls of the source. A call without a number means that no potency is given here. The call rests on the fitted dose curve.

The compounds below were run against Acetylcholinesterase (Homo sapiens) (UniProt P22303) (assay: Acetylcholinesterase (AChE) small molecule antagonists: enzyme-based qHTS assay with human liver microsomes (AID 1347399; further: nearly all actives have a fitted effect of over 60% in size)). Details: Potency: qHTS inhibition; outcome: qHTS inhibition; series mostly up to 115 µM.
Sequence of Acetylcholinesterase (Homo sapiens) (P22303 whole entry, looked up): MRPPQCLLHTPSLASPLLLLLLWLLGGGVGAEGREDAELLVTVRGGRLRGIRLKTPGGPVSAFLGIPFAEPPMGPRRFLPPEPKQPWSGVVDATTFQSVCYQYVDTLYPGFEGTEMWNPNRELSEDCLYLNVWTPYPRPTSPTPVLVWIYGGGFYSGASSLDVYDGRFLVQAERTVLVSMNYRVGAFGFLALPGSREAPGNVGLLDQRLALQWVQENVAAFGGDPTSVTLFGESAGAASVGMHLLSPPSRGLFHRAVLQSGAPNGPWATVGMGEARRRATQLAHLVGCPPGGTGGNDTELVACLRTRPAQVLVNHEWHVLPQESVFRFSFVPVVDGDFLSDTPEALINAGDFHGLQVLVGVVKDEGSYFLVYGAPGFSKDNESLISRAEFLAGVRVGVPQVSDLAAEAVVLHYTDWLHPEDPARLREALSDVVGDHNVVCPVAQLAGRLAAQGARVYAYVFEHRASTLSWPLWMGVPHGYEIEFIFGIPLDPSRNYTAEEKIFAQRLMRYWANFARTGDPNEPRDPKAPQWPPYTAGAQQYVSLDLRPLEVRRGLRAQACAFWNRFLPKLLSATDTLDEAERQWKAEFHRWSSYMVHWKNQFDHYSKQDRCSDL
Outline: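 Recombinant human AChE (50 mU/mL in the enzyme mix) and human liver microsomes (0.25 mg/mL final) were preincubated with compound and NADPH (0.25 mg/mL final) for 30 min at 37 C. Acetylthiocholine/DTNB was then added; thiocholine was read colorimetrically after 10 min at room temperature.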
Potency means the concentration at half of the fitted maximal effect.

Structure (SMILES)	activity change, negative = inhibition	Potency
COC=O	0.679% [at 10.5 µM] (inactive)	–
CC(=O)OC[C@H]1O[C@@](COC(C)=O)(O[C@H]2O[C@H](COC(C)=O)[C@@H](OC(C)=O)[C@H](OC(C)=O)[C@H]2OC(C)=O)[C@@H](OC(C)=O)[C@@H]1OC(C)=O	–	inactive
CN1C(C(=O)Nc2ccccn2)=C(O)c2sccc2S1(=O)=O	–	inactive
CCCOC(=O)CC	–	inactive
CCCCCCCC(C)=O	–	inactive
CC(C)N(c1ccccc1)C(C)C	–	inactive
Cc1ccc2c(ccc3ccccc32)c1	–	inactive
COS(=O)(=O)O	–	inactive
Nc1cc(Cl)c([N+](=O)[O-])cc1O	–	inactive
c1ccc2[nH]cnc2c1	–	inactive
CC1CCC(CO)CC1 (stereo not given)	–	inactive
CC(=O)CC(=O)Nc1ccccc1	–	inactive
CC/C=C\CCOC(=O)CCCCC	–	inactive
O=C(O)c1cc(-c2ccccc2)nc2ccccc12	–	inactive
NC(=O)c1cn(Cc2c(F)cccc2F)nn1	–	inactive
NC(CCC(=O)O)C(=O)O (stereo not given)	–	inactive
CC(=O)N[C@H]1[C@H]([C@H](O)[C@H](O)CO)OC(C(=O)O)=C[C@@H]1N=C(N)N	–	inactive
c1ccc2c(c1)Oc1ccccc1S2	–	inactive
C=C(C)C(=O)OCc1ccccc1	–	inactive
Cc1c(C(N)=O)cc([N+](=O)[O-])cc1[N+](=O)[O-]	–	inactive

Structure (SMILES)	activity change, negative = inhibition	Potency
CCOc1ccc(NC(=O)CC(C)=O)cc1	–	inactive
CCCCCCCCCCCCCCCBr	–	inactive
O=C1CCC(N2C(=O)c3ccccc3C2=O)C(=O)N1 (stereo not given)	–	inactive
CC(=O)C1C(=O)C=C(C)OC1=O (stereo not given)	–	inactive
CCCCC(CC)COP(=O)(OCC(CC)CCCC)OCC(CC)CCCC (stereo not given)	–	inactive
C[Si](C)(C)O[Si](O)(O)O	–	inactive
Cc1cc(C(C)(C)C)c(O)c(C(C)(C)C)c1	–	inactive
O=[N+]([O-])c1ccc(F)cc1F	–	inactive
NC(Cc1c[nH]c2ccccc12)C(=O)O (stereo not given)	–	inactive
O=C(O)CCS	–	inactive
NNC(=O)c1cccc(C(=O)NN)c1	–	inactive
O=S(=O)(O)c1ccc2cc(O)ccc2c1	–	inactive
Nc1nc(-c2ccc([N+](=O)[O-])cc2)cs1	–	inactive
O=C(O)C1(C(=O)O)CCC1.[NH2-].[NH2-].[Pt+2]	–	inactive
Clc1ccc(Nc2nnc(Cc3ccncc3)c3ccccc23)cc1	–	inactive
CCc1cccc(C)c1N(C(=O)CS(=O)(=O)O)C(C)COC (stereo not given)	–	inactive
Cc1ccc(C)c(O)c1C	–	inactive
CC1COc2ccccc2N1C(=O)C(Cl)Cl (stereo not given)	–	inactive
Cc1cc2nc3ccc(=[N+](C)C)cc-3sc2cc1N	–	24.5 µM (active)
O=c1[nH]cccc1O	–	inactive
